# Data: ChEMBL document CHEMBL2218924, “A broad activity screen in support of a chemogenomic map for kinase signalling research and drug discovery” (Biochem J, 2013)
# What was measured:
# [1] = target: T1, Serine/threonine-protein kinase TBK1 (Homo sapiens) (UniProt Q9UHD2); details: at 10 µM
# T1 sequence (whole entry): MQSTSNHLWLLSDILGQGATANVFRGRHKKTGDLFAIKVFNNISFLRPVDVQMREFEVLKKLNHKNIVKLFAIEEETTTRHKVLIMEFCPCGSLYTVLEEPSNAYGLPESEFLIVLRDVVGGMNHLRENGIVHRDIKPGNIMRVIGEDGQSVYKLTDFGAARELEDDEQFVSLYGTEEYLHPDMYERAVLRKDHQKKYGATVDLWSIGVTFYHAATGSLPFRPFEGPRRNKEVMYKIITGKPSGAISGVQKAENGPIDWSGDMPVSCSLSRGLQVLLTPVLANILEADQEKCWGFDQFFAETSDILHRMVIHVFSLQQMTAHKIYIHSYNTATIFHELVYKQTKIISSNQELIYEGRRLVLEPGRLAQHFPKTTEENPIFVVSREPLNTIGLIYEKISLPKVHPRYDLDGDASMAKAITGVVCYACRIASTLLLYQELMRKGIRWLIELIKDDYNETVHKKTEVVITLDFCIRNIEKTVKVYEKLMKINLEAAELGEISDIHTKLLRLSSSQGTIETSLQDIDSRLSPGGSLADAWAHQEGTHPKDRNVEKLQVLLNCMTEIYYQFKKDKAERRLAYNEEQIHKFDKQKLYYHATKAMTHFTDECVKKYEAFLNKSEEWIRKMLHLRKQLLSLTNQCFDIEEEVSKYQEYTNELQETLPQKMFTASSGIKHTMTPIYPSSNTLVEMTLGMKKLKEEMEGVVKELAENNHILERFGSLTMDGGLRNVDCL
# [2] = target: T2, TGF-beta receptor type-1 (Homo sapiens) (UniProt P36897); details: at 1 µM
# T2 sequence (whole entry): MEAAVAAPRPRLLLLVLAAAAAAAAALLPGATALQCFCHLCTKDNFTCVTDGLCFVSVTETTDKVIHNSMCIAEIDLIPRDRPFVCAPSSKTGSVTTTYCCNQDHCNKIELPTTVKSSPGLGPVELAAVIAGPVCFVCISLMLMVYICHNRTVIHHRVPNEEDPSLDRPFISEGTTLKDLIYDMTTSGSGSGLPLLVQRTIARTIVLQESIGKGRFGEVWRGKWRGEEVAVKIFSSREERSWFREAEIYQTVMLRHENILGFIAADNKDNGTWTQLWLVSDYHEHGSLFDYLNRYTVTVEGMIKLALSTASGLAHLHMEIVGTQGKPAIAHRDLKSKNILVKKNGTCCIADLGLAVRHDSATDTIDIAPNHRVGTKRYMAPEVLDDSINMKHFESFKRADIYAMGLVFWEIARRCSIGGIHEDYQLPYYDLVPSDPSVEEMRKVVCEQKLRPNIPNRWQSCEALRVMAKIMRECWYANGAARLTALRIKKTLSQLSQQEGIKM
# [3] = target: T2, TGF-beta receptor type-1 (Homo sapiens); details: at 10 µM
# [4] = target: Insulin-like growth factor 1 receptor (Homo sapiens) (UniProt P08069); details: at 1 µM
# Insulin-like growth factor 1 receptor (Homo sapiens), sequence (P08069 31-736 limits assumed): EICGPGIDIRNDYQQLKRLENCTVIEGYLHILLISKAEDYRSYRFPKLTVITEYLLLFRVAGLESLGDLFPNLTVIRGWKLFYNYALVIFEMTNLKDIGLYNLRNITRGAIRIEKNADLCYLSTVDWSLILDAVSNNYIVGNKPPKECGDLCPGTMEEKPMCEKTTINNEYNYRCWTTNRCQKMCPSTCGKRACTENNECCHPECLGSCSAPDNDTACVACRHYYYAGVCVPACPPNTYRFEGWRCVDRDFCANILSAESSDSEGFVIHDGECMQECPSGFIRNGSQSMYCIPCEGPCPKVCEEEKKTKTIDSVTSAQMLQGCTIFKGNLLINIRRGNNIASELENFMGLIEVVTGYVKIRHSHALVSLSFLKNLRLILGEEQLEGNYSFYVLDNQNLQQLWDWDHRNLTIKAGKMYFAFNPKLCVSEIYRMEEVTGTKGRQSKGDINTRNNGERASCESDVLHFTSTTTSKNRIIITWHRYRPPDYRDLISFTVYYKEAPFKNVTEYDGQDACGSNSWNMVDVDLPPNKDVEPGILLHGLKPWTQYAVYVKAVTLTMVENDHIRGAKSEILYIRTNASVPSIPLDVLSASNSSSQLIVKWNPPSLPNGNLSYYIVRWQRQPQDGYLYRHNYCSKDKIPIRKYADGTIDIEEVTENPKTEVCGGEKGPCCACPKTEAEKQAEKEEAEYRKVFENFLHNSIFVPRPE
# Insulin-like growth factor 1 receptor (Homo sapiens), sequence (P08069 741-1367 limits assumed): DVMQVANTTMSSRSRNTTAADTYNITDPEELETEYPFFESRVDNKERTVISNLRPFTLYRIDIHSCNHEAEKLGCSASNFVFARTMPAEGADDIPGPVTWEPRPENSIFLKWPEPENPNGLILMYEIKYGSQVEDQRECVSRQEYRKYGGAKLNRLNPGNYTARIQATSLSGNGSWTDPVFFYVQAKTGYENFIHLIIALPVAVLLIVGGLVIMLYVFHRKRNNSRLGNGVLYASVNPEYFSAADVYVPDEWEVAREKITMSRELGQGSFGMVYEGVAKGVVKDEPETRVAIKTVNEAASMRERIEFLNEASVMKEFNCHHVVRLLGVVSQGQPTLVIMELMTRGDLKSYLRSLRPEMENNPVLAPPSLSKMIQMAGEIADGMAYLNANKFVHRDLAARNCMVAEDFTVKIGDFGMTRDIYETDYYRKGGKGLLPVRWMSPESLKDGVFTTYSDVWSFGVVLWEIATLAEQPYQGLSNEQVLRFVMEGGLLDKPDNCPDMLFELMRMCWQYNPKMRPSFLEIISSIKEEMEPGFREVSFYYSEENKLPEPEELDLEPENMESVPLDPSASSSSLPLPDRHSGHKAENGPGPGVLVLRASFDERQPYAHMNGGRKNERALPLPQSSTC
# [5] = target: Insulin-like growth factor 1 receptor (Homo sapiens) (UniProt P08069); details: at 10 µM
# [6] = target: T3, Inhibitor of nuclear factor kappa-B kinase subunit alpha (Homo sapiens) (UniProt O15111); details: at 1 µM
# T3 sequence (whole entry): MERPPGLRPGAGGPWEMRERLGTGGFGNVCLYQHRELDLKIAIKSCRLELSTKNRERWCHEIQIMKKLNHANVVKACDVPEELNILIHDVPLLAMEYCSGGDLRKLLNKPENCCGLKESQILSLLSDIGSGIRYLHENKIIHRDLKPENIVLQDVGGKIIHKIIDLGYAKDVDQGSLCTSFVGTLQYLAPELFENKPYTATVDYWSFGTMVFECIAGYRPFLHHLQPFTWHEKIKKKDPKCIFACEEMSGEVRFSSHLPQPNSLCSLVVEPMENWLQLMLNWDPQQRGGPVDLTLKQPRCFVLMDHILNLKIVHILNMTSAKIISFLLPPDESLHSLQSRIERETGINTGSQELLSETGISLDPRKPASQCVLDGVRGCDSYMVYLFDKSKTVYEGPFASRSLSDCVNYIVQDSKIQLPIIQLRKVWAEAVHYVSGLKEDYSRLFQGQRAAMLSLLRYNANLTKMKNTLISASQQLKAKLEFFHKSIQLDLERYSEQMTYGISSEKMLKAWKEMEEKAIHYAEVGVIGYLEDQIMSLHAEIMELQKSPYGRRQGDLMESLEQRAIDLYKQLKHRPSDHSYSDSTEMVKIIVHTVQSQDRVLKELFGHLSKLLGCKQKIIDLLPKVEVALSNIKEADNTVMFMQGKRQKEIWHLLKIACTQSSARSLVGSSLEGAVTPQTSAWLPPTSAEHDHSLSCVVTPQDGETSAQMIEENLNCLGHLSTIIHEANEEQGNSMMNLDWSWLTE
# [7] = target: T3, Inhibitor of nuclear factor kappa-B kinase subunit alpha (Homo sapiens); details: at 10 µM
# [8] = target: T4, Inhibitor of nuclear factor kappa-B kinase subunit beta (Homo sapiens) (UniProt O14920); details: at 1 µM
# T4 sequence (whole entry): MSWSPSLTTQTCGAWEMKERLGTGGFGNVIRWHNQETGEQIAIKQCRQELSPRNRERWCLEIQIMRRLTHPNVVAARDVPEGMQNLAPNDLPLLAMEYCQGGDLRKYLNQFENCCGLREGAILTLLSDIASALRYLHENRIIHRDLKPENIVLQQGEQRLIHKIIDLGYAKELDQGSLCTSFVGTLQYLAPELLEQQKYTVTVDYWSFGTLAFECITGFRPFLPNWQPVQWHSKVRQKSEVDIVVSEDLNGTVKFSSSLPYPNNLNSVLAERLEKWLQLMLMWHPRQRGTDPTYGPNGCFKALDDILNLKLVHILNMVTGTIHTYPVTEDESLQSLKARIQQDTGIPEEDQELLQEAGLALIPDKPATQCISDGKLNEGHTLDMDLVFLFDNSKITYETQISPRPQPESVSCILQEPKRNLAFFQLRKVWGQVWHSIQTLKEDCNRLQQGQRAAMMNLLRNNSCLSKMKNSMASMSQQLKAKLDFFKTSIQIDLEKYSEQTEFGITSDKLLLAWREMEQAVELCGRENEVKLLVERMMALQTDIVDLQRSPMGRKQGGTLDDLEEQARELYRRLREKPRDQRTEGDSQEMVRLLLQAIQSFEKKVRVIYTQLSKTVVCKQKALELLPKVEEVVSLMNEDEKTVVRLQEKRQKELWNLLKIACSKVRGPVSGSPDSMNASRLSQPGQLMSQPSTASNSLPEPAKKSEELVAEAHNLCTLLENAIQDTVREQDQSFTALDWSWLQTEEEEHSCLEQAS
# [9] = target: T4, Inhibitor of nuclear factor kappa-B kinase subunit beta (Homo sapiens); details: at 10 µM
# [10] = target: Insulin receptor (Homo sapiens) (UniProt P06213); details: at 1 µM
# Insulin receptor (Homo sapiens), sequence (P06213 28-758 limits assumed): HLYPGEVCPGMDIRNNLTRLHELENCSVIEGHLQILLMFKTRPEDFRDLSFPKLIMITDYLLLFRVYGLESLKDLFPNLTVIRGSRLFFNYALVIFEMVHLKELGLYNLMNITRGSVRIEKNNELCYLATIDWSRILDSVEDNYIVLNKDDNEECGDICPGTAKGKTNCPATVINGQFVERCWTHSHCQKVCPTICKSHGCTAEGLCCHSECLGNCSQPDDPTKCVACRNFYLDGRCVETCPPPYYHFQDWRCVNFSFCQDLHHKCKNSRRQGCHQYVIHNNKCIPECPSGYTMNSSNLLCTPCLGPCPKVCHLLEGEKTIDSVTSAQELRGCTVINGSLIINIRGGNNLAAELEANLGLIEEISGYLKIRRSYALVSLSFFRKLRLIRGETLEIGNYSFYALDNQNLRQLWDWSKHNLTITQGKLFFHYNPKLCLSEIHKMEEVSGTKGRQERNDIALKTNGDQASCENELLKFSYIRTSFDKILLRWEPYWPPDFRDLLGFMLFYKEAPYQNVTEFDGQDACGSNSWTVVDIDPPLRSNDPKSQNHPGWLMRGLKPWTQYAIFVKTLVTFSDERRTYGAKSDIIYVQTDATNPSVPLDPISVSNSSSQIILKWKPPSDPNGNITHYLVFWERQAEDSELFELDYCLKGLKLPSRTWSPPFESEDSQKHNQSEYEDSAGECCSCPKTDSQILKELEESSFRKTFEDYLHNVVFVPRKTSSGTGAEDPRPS
# Insulin receptor (Homo sapiens), sequence (P06213 763-1382 limits assumed): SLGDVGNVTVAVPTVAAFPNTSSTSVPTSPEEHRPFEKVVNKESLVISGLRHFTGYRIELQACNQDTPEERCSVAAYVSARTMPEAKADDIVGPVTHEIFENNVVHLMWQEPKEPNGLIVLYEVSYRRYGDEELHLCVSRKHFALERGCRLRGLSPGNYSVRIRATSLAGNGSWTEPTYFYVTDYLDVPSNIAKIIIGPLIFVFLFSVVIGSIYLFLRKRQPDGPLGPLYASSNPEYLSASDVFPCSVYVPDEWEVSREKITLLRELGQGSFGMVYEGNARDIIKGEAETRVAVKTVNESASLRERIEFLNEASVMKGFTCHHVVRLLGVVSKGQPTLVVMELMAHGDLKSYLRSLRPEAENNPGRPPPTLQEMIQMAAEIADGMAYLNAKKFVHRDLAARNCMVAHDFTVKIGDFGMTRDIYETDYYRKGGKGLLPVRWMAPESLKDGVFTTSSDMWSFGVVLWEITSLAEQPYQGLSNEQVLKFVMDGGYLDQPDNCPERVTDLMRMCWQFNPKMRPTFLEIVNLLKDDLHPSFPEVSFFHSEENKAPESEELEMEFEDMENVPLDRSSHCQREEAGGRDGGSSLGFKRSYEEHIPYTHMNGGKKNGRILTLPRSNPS
smiles,measurement,setting,value
N#C/C(=C(\N)Sc1ccc(N)cc1)c1ccccc1C(F)(F)F,residual activity,[1],16%
same,residual activity,[2],101%
same,residual activity,[3],95%
same,residual activity,[4],103%
same,residual activity,[5],102%
same,residual activity,[6],101%
same,residual activity,[7],121%
same,residual activity,[8],106%
same,residual activity,[9],109%
same,residual activity,[10],113%
